Reference: PubChem BioAssay (NCATS)
Inconclusive results are not listed. Calls of active or inactive are those of the source. Calls follow the shape of the dose curve; as a rule, active = well fitted curve in the direction sought with a large enough effect; inconclusive = small, poorly fitted or top-dose-only effect, or another doubt; inactive = no such curve, though single readings can be large; an effect the other way counts as inactive or inconclusive.

Tests used:
[1] = molecular target: Rap guanine nucleotide exchange factor 3 (Homo sapiens) (UniProt O95398); assay: Confirmatory qHTS for agonist of cAMP-regulated guanine nucleotide exchange factor 3 (EPAC1) (AID 1645881);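 also: EPAC1 catalysed release of BODIPY-GDP from Rap1B seen as fluorescence loss; 100% = effect of cAMP agonist control; nearly all actives have a fitted effect of over 75% in size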
[2] = molecular target: Rap guanine nucleotide exchange factor 4 (Homo sapiens) (UniProt Q8WZA2); assay: Confirmatory qHTS for agonist of cAMP-regulated guanine nucleotide exchange factor 4 (EPAC2) (AID 1645884);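 also: nucleotide exchange releases bodipy-GDP from Rap1 and this lowers its fluorescence; % is scaled to controls: 0 for no effect and ±100 for the full control effect; nearly all actives have a fitted effect of over 65% in size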
[3] = molecular target: Rap guanine nucleotide exchange factor 4 (Homo sapiens) (UniProt Q8WZA2); assay: Confirmatory qHTS for antagonist of cAMP-regulated guanine nucleotide exchange factor 4 (EPAC2) (AID 1645885); also: nearly all actives have a fitted effect of over 25% in size; also: potency is read from the fitted curve at half-maximal effect; as to activity change, negative = inhibition: % is scaled to controls: 0 for no effect and ±100 for the full control effect
[4] = molecular target: Rap guanine nucleotide exchange factor 3 (Homo sapiens) (UniProt O95398); assay: Counterscreen qHTS for antagonist of cAMP-regulated guanine nucleotide exchange factor 3 (EPAC1) (AID 1645888);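 also: fluorescence loss as bound BODIPY-GDP is released from Rap1B; % of control where 0% means no effect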
Outline: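 Measured: fluorescence of BODIPY-GDP bound to Rap1B, which falls as exchange proceeds. Conditions include 50 uM competing GDP, 5 and 30 min reads, and a later cAMP challenge for antagonist detection.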

Chain of Rap guanine nucleotide exchange factor 3 (Homo sapiens) (O95398 whole entry, looked up): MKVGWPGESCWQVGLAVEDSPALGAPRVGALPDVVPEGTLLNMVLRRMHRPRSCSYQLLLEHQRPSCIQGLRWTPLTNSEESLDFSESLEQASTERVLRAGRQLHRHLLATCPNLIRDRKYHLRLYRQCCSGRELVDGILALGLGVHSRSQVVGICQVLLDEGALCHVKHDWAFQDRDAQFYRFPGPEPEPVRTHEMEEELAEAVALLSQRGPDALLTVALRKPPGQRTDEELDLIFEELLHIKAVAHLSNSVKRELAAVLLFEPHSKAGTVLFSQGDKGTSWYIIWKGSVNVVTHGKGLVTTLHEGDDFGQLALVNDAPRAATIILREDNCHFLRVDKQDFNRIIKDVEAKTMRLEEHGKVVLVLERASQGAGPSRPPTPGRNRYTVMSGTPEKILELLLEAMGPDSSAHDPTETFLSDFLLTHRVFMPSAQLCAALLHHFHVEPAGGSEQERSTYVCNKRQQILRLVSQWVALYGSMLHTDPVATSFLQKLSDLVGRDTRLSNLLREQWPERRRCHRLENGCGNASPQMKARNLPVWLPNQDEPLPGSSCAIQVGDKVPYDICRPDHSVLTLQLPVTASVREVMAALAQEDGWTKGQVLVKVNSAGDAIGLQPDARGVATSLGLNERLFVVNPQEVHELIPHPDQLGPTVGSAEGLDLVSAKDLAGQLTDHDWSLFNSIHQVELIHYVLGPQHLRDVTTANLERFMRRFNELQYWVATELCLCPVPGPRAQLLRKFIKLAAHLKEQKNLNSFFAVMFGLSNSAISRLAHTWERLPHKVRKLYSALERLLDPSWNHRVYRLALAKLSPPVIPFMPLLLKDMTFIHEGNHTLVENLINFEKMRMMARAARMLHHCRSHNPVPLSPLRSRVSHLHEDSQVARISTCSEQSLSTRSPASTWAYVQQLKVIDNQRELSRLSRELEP
Chain of Rap guanine nucleotide exchange factor 4 (Homo sapiens) (Q8WZA2 whole entry, looked up): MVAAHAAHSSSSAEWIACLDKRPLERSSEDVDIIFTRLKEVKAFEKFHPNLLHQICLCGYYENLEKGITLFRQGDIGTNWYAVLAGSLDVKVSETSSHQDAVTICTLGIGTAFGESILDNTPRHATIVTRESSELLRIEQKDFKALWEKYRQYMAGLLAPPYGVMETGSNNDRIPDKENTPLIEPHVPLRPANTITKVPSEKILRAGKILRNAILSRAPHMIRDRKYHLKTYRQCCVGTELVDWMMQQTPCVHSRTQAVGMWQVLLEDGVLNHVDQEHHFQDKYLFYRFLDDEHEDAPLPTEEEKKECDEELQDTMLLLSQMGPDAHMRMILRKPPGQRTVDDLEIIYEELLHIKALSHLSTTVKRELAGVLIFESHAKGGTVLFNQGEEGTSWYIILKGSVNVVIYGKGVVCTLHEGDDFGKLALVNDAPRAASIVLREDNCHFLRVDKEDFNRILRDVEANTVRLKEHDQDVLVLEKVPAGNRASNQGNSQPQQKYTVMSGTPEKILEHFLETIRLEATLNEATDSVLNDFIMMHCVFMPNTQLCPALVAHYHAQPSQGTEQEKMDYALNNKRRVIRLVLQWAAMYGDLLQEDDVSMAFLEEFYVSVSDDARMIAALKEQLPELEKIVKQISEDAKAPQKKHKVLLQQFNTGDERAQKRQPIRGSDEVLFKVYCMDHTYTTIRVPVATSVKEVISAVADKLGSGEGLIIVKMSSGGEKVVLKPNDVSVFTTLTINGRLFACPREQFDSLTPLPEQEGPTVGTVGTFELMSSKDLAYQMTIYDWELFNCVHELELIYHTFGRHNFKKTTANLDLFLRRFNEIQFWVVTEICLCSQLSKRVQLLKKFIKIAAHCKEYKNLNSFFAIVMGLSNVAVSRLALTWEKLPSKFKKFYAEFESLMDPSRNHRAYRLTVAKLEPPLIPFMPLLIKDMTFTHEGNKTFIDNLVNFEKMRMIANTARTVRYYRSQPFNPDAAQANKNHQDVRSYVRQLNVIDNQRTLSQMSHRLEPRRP

O=C1Cc2ccccc2C(=O)N1CCc1ccccc1
inactive: Potency [1] | Potency [2] | Potency [3] | Potency [4]

O=C(O)c1ccc(-c2nc(-c3ccc(Cl)cc3Cl)cs2)cc1
inactive: Potency [1] | activation [2] 10.1% [at 17.1 µM, percent relative to cAMP agonist control] | Potency [3] | activity change, negative = inhibition [4] -4.87% [at 30.8 µM]

CCc1ccc(/C=C2\SC(=S)N(CCCC(=O)Nc3ccccc3C(=O)O)C2=O)cc1
inactive: Potency [1] | activation [2] 7.93% [at 17.1 µM, percent relative to cAMP agonist control] | Potency [3] | activity change, negative = inhibition [4] 0.611% [at 30.8 µM]

O=C(CSc1nc(O)cc(=O)n1-c1ccccc1)Nc1nc2ccccc2s1
inactive: Potency [1] | Potency [2] | Potency [3] | Potency [4]

O=C1C(=O)c2cccnc2-c2ncccc21
inactive: Potency [1] | Potency [2] | Potency [3] | Potency [4]

COC(=O)c1ccc2nc(-c3ccc(F)cc3)c(Cc3ccc(C)cc3)n2c1
inactive: Potency [1] | activation [2] 1.87% [at 17.1 µM, percent relative to cAMP agonist control] | Potency [3] | activity change, negative = inhibition [4] -2.87% [at 30.8 µM]

CCOC(=O)c1ccccc1NC(=O)c1c(C)oc2ncnc(N3CCOCC3)c12
inactive: Potency [1] | Potency [2] | Potency [3] | Potency [4]

NC(=O)c1c(NC(=O)CN2CCN(S(=O)(=O)c3ccccc3)CC2)sc2c1CCC2
inactive: Potency [1] | Potency [2] | Potency [3] | Potency [4]

O=C(NCCCN1CCOCC1)c1ccc2c(c1)N(Cc1cccc(Cl)c1)C(=O)c1ccccc1S2
inactive: Potency [1] | Potency [2] | Potency [3] | Potency [4]

C/C=C/COC(=O)c1[nH]c2c(c1C)C(=O)CC(c1ccco1)C2 (stereo unspecified)
inactive: Potency [1] | Potency [2] | Potency [3] | Potency [4]

O=C(N/N=C/c1ccc(O)c(O)c1)c1ccc(CSc2cccc3cccnc23)cc1
inactive: Potency [1] | activation [2] 14.6% [at 17.1 µM, percent relative to cAMP agonist control] | Potency [3] | activity change, negative = inhibition [4] 41.8% [at 30.8 µM]

COc1ccc(NC(=O)c2ccco2)cc1NC(=O)C(C)Oc1ccc(Cl)cc1Cl (stereo unspecified)
inactive: Potency [1] | Potency [2] | Potency [3] | Potency [4]

O=C1C(Cl)=C(NCCc2ccccc2)C(=O)c2ccccc21
inactive: Potency [1] | Potency [2] | Potency [3] | Potency [4]

COc1cccc(C(=O)Nc2nnc(-c3ccccc3)s2)c1OC
inactive: Potency [1] | Potency [2] | Potency [3] | Potency [4]

O=C1C(=O)c2ccc(-c3ccccc3)cc2-c2ccccc21
inactive: Potency [1] | Potency [2] | Potency [3] | Potency [4]

CN(C)S(=O)(=O)c1cccc(COC(=O)Cc2c(F)cccc2Cl)c1
inactive: Potency [1] | Potency [2] | Potency [3] | Potency [4]

COc1ccc(C(=O)N(Cc2ccco2)Cc2ccc(C)o2)cc1
inactive: Potency [1] | Potency [2] | Potency [3] | Potency [4]

COc1cn(-c2ccccc2)nc1C(=O)Nc1ccc(C)cc1Cl
inactive: Potency [1] | Potency [2] | Potency [4]
active: Potency [3] 95.3 µM

Cc1ccc(N(Cc2ccc([N+](=O)[O-])cc2)C(=O)c2ccco2)cc1
active: Potency [3] 15.1 µM
inactive: Potency [1] | Potency [2] | Potency [4]

Cc1cccc([C@H]2[C@@H]3C=CCC[C@@H]3C(=O)N2Cc2ccccc2)c1
inactive: Potency [1] | Potency [2] | Potency [4]
active: Potency [3] 42.6 µM

Cc1cccc(C)c1NC(=O)Cn1c(=O)n(Cc2ccc(C(=O)NCc3ccco3)cc2)c(=O)c2sccc21
inactive: Potency [1] | Potency [2] | Potency [3] | Potency [4]

CCOC(=O)Cc1cc(=O)n2[nH]c(-c3ccccc3)c(-c3ccccc3)c2n1
inactive: Potency [1] | Potency [2] | Potency [3] | Potency [4]

O=S(=O)(c1ccc2c(c1)C(O)c1ccccc1CC2)C(F)(F)F (stereo unspecified)
inactive: Potency [1] | Potency [2] | Potency [3] | Potency [4]

CCOC(=O)c1ccc2ncc(C(=O)OCC)c(Nc3ccc(C)c(Br)c3)c2c1
inactive: Potency [1] | Potency [2] | outcome [3] inactive [at 12.7 µM] | Potency [4]

Nc1ccc2c(c1)C(=O)C(=O)c1ccccc1-2
inactive: Potency [1] | Potency [2] | Potency [3] | Potency [4]

COc1ccc(CN(C(=O)c2cccs2)c2nccs2)cc1OC
inactive: Potency [1] | Potency [2] | Potency [3] | Potency [4]

COc1ccc(OC)c(Nc2cc3ccccc3c(=O)[nH]2)c1
inactive: Potency [1] | Potency [2] | Potency [3] | Potency [4]

O=C(NCCc1ccccc1)c1ccc(Cn2c(SCc3cccc(F)c3)nc3cccnc32)cc1
inactive: Potency [1] | Potency [2] | Potency [3] | Potency [4]

Cc1ccc(Cn2ccnc2SCC(=O)Nc2ccc3c(c2)OCO3)cc1
inactive: Potency [1] | Potency [2] | Potency [3] | Potency [4]

O=C(CSc1nc2ccc(Cl)cc2[nH]1)N1CCN(C(=O)c2ccco2)CC1
inactive: Potency [1] | Potency [2] | Potency [3] | Potency [4]

CC(C)CNc1ncnc2onc(-c3ccc(Cl)cc3)c12
inactive: Potency [1] | Potency [2] | Potency [3] | Potency [4]

COCCCn1c(=O)/c(=C\c2ccccc2OC(C)C)s/c1=C(/C#N)C(=O)Nc1ccc(C(=O)O)cc1
inactive: Potency [1] | activation [2] 8.99% [at 17.1 µM, percent relative to cAMP agonist control] | Potency [3] | activity change, negative = inhibition [4] 38.7% [at 30.8 µM]

Clc1ccc(-c2nnc(-c3ccco3)nc2N2CCCCC2)cc1
inactive: Potency [1] | activation [2] 3.88% [at 17.1 µM, percent relative to cAMP agonist control] | Potency [3] | activity change, negative = inhibition [4] 13.5% [at 30.8 µM]

Cc1ccc(-c2nc(-c3cc4cccc(OCc5ccc(F)cc5)c4oc3=O)no2)cc1
inactive: Potency [1] | Potency [2] | Potency [3] | Potency [4]

Cc1cc(C)c(S(=O)(=O)c2ccccc2)c(OC(=O)c2c(F)cccc2F)n1
inactive: Potency [1] | activation [2] -4.73% [at 17.1 µM, percent relative to cAMP agonist control] | Potency [3] | activity change, negative = inhibition [4] 8% [at 30.8 µM]

CCn1c2c(c3cc(Cl)ccc31)CCCC2=O
inactive: Potency [1] | Potency [2] | Potency [3] | Potency [4]

CN(C)C(CNC(=O)c1cc(-c2ccco2)nc2ccccc12)c1ccccc1 (stereo unspecified)
inactive: Potency [1] | activation [2] 5.95% [at 17.1 µM, percent relative to cAMP agonist control] | Potency [3] | activity change, negative = inhibition [4] -8.2% [at 30.8 µM]

CCc1cc(C(=O)Nc2ccc(S(=O)(=O)NC3=NCCCCC3)cc2)sc1C
inactive: Potency [1] | activation [2] 5.65% [at 17.1 µM, percent relative to cAMP agonist control] | Potency [3] | activity change, negative = inhibition [4] 4.61% [at 30.8 µM]

CCOc1cc(/C=C2/NC(=O)NC2=O)cc(Br)c1OCc1ccc(C(=O)O)cc1
inactive: Potency [1] | activation [2] 4.12% [at 17.1 µM, percent relative to cAMP agonist control] | Potency [3] | activity change, negative = inhibition [4] -1.26% [at 30.8 µM]

O=C1NC(=O)C(=Cc2ccccc2[N+](=O)[O-])S1
inactive: Potency [1] | activation [2] 5.36% [at 17.1 µM, percent relative to cAMP agonist control] | Potency [3] | activity change, negative = inhibition [4] 0.254% [at 30.8 µM]

CCc1nc2sc3ccccc3c(=O)c2c(=O)n1Cc1ccco1
inactive: Potency [1] | Potency [2] | Potency [4]
active: Potency [3] 75.7 µM

O=C(O)c1ccc(N2C(=O)CC(SC(=NCc3ccc4c(c3)OCO4)Nc3ccc(F)cc3)C2=O)cc1 (stereo unspecified)
inactive: Potency [1] | Potency [2] | Potency [3] | Potency [4]

C/C(=N\Nc1nc2ccccc2[nH]1)c1cc2ccccc2o1
inactive: Potency [1] | activation [2] 1.22% [at 17.1 µM, percent relative to cAMP agonist control] | Potency [3] | activity change, negative = inhibition [4] -0.654% [at 30.8 µM]

Cc1ccc(C)c(-c2ccc(=O)n(Cc3c(F)cccc3Cl)n2)c1
inactive: Potency [1] | Potency [2] | Potency [3] | Potency [4]

CC1=NN(c2ccccc2)C(=O)C1C(=O)c1cc([N+](=O)[O-])cc([N+](=O)[O-])c1 (stereo unspecified)
inactive: Potency [1] | Potency [2] | Potency [3] | Potency [4]

CCCS(=O)(=O)c1c(S(=O)(=O)CCC)c2cnccn2c1C(=O)c1ccc(CC)cc1
inactive: Potency [1] | activation [2] 12.5% [at 17.1 µM, percent relative to cAMP agonist control] | Potency [3] | activity change, negative = inhibition [4] -2.89% [at 30.8 µM]

C[C@H](CO)N1C[C@H](C)[C@H](CN(C)Cc2cccc(O)c2)OCc2ccccc2-c2c(n(C)c3ccccc23)C1=O
inactive: Potency [1] | activation [2] 8.26% [at 17.1 µM, percent relative to cAMP agonist control] | Potency [3] | activity change, negative = inhibition [4] -3.58% [at 30.8 µM]

Cc1ccc(Cl)cc1N1CCN(C(=O)c2ccc(C)c(-n3c(C)nc4cccnc43)c2)CC1
inactive: Potency [1] | Potency [2] | outcome [3] inactive [at 12.7 µM] | Potency [4]

O=[N+]([O-])c1cc(Br)ccc1NS(=O)(=O)c1ccccc1
inactive: Potency [1] | activation [2] -2.03% [at 17.1 µM, percent relative to cAMP agonist control] | Potency [3] | activity change, negative = inhibition [4] -16.7% [at 30.8 µM]

COc1ccc(Oc2cn[nH]c2-c2ccc(OC)cc2O)cc1
inactive: Potency [1] | activation [2] 9.65% [at 17.1 µM, percent relative to cAMP agonist control] | Potency [3] | activity change, negative = inhibition [4] -4.7% [at 30.8 µM]

COc1ccc2ccc(C(C)(C(C)=O)C(=O)OC(C)C)cc2c1 (stereo unspecified)
inactive: Potency [1] | activation [2] 5.56% [at 17.1 µM, percent relative to cAMP agonist control] | Potency [3] | activity change, negative = inhibition [4] -29.5% [at 30.8 µM]

Cc1csc(NC(=O)CSc2sc3c(O)cc(=O)[nH]c3c2C#N)n1
inactive: Potency [1] | Potency [2] | Potency [3] | Potency [4]

COc1ccc(Cl)cc1NC(=O)c1c(NCc2ccc(C)o2)sc2c1CCCCC2
inactive: Potency [1] | Potency [2] | Potency [3] | Potency [4]

Fc1ccccc1C1CC(c2ccco2)=Nc2ccccc2S1 (stereo unspecified)
inactive: Potency [1] | activation [2] 8.88% [at 17.1 µM, percent relative to cAMP agonist control] | Potency [3] | activity change, negative = inhibition [4] -3.18% [at 30.8 µM]
